# Test results published in ChEMBL document CHEMBL1961873, “Compounds: GSK PKIS; Assays: Nanosyn kinase panel” (2012).
# What was measured:
# [1] = tested on: Epidermal growth factor receptor (Homo sapiens), P00533 [T790M]; details: at 1 µM
# [2] = tested on: Epidermal growth factor receptor (Homo sapiens), P00533 [L858R,T790M]; details: at 0.1 µM
# [3] = tested on: Epidermal growth factor receptor (Homo sapiens), P00533 [L858R,T790M]; details: at 1 µM
# [4] = molecular target: Ephrin type-A receptor 2 (Homo sapiens) (UniProt P29317); details: at 0.1 µM
# [5] = molecular target: Ephrin type-A receptor 2 (Homo sapiens) (UniProt P29317); details: at 1 µM
# [6] = molecular target: T1, Ephrin type-A receptor 3 (Homo sapiens) (UniProt P29320); details: at 0.1 µM
# T1 sequence (whole entry): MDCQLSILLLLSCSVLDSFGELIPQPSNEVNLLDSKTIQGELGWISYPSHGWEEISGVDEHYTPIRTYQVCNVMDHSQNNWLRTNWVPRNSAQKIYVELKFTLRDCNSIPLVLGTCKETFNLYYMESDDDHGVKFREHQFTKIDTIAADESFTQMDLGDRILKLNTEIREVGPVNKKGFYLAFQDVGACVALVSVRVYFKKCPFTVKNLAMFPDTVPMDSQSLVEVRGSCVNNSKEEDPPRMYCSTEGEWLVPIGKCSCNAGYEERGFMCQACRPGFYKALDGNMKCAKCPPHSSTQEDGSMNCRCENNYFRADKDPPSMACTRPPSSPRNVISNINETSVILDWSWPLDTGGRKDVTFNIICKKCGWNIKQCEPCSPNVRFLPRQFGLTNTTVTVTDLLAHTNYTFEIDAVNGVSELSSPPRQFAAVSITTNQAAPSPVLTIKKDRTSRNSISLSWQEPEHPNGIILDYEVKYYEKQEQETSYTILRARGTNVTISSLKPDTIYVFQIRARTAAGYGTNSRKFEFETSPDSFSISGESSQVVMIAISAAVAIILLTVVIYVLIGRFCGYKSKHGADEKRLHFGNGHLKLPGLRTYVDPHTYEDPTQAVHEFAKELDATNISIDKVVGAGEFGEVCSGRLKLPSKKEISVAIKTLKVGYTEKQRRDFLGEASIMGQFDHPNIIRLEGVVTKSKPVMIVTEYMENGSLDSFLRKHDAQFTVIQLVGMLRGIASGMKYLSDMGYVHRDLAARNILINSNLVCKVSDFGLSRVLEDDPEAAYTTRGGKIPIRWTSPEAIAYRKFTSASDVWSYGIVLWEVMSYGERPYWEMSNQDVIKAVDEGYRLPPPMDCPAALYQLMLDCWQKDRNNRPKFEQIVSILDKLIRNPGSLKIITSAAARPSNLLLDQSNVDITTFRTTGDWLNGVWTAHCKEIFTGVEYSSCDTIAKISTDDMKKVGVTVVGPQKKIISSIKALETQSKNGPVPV
# [7] = molecular target: T1, Ephrin type-A receptor 3 (Homo sapiens); details: at 1 µM
# [8] = molecular target: Ephrin type-A receptor 4 (Homo sapiens) (UniProt P54764); details: at 0.1 µM
# [9] = molecular target: Ephrin type-A receptor 4 (Homo sapiens) (UniProt P54764); details: at 1 µM
# [10] = molecular target: T2, Ephrin type-B receptor 2 (Homo sapiens) (UniProt P29323); details: at 0.1 µM
# T2 sequence (whole entry): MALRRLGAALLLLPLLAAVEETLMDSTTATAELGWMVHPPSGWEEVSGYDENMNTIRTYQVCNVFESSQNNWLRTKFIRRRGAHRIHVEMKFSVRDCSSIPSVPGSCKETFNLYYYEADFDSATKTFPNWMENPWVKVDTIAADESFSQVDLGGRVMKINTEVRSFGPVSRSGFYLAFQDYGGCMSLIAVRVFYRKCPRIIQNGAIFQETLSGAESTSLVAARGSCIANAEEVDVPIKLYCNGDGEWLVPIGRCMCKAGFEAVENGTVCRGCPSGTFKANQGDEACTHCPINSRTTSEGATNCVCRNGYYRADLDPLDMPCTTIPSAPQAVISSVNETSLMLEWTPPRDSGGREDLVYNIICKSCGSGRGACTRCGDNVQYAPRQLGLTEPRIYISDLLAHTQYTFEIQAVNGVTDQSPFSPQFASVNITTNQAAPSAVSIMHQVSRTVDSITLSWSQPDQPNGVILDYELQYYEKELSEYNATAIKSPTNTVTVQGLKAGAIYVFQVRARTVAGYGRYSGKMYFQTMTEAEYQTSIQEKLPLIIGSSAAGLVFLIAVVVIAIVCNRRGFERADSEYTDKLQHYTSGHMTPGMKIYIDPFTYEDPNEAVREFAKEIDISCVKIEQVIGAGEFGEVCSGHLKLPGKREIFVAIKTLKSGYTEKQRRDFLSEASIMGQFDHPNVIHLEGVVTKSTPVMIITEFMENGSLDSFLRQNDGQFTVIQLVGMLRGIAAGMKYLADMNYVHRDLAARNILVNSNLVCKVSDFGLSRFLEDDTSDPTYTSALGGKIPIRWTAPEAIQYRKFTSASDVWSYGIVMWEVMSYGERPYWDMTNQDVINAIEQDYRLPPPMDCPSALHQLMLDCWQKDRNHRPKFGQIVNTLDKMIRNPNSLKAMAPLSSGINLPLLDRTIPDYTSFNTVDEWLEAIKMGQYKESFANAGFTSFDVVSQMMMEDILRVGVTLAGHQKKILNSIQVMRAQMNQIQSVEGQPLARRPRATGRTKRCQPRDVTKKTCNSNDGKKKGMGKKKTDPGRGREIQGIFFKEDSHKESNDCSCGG
# [11] = molecular target: T2, Ephrin type-B receptor 2 (Homo sapiens); details: at 1 µM
# [12] = molecular target: T3, Ephrin type-B receptor 3 (Homo sapiens) (UniProt P54753); details: at 0.1 µM
# T3 sequence (whole entry): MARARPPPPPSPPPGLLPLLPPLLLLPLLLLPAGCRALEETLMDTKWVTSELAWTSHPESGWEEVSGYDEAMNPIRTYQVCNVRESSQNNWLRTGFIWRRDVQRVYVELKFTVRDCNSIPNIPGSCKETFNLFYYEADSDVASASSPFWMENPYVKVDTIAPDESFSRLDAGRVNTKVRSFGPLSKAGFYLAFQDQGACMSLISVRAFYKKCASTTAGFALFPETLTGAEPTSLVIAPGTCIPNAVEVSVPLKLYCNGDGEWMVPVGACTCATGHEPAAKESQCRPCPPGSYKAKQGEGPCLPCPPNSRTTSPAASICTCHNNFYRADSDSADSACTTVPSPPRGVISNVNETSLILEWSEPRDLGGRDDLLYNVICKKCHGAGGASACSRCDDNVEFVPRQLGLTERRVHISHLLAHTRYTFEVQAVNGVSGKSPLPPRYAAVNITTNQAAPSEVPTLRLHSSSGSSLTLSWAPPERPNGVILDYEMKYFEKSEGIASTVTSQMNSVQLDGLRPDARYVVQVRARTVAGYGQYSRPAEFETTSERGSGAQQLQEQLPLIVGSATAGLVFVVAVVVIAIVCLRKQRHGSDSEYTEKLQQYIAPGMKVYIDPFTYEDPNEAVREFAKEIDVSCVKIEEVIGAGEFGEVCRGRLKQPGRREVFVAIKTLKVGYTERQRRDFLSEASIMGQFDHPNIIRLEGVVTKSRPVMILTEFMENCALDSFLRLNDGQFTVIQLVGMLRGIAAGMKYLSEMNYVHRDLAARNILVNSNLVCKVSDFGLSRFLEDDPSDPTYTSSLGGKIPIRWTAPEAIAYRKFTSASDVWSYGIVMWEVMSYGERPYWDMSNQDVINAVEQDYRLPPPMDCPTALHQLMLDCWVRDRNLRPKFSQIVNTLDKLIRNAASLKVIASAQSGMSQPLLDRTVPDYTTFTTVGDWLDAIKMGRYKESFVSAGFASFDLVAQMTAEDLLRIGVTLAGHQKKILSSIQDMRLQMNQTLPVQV
# [13] = molecular target: T3, Ephrin type-B receptor 3 (Homo sapiens); details: at 1 µM
# [14] = molecular target: T4, Ephrin type-B receptor 4 (Homo sapiens) (UniProt P54760); details: at 0.1 µM
# T4 sequence (whole entry): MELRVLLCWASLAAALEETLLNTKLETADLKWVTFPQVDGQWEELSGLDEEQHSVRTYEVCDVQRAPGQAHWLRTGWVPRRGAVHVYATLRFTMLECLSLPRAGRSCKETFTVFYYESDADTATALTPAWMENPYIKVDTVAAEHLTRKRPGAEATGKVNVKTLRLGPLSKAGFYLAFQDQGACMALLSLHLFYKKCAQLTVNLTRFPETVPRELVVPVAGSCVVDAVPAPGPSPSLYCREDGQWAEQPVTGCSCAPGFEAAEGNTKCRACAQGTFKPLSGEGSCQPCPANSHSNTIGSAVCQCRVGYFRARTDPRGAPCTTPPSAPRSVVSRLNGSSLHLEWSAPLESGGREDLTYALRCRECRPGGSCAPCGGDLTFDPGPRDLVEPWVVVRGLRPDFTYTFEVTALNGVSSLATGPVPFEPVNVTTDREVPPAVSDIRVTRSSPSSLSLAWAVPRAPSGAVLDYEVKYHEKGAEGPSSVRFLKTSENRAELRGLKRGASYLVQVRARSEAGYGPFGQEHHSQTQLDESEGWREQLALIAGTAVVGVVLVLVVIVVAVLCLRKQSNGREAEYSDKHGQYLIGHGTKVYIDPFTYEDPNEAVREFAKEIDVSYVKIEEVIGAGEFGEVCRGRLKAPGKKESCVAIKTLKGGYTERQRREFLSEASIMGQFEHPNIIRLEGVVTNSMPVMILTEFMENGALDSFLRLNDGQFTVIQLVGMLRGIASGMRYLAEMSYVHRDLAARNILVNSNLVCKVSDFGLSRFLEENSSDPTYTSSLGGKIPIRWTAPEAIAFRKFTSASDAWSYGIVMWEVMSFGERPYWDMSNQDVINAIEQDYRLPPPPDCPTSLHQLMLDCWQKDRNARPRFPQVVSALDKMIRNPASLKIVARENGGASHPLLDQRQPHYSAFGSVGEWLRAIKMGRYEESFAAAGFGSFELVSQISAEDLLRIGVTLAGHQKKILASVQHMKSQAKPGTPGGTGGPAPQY
# [15] = molecular target: T4, Ephrin type-B receptor 4 (Homo sapiens); details: at 1 µM
# [16] = molecular target: Receptor tyrosine-protein kinase erbB-2 (Homo sapiens) (UniProt P04626); details: at 0.1 µM
# [17] = molecular target: Receptor tyrosine-protein kinase erbB-2 (Homo sapiens) (UniProt P04626); details: at 1 µM
# [18] = molecular target: Receptor tyrosine-protein kinase erbB-4 (Homo sapiens) (UniProt Q15303); details: at 0.1 µM
# [19] = molecular target: Receptor tyrosine-protein kinase erbB-4 (Homo sapiens) (UniProt Q15303); details: at 1 µM
# [20] = molecular target: Tyrosine-protein kinase Fer (Homo sapiens) (UniProt P16591); details: at 0.1 µM;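 further: reported figures are averaged percent inhibition of FER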
# Chain of Epidermal growth factor receptor (Homo sapiens), P00533 [T790M] (P00533 whole entry T790M): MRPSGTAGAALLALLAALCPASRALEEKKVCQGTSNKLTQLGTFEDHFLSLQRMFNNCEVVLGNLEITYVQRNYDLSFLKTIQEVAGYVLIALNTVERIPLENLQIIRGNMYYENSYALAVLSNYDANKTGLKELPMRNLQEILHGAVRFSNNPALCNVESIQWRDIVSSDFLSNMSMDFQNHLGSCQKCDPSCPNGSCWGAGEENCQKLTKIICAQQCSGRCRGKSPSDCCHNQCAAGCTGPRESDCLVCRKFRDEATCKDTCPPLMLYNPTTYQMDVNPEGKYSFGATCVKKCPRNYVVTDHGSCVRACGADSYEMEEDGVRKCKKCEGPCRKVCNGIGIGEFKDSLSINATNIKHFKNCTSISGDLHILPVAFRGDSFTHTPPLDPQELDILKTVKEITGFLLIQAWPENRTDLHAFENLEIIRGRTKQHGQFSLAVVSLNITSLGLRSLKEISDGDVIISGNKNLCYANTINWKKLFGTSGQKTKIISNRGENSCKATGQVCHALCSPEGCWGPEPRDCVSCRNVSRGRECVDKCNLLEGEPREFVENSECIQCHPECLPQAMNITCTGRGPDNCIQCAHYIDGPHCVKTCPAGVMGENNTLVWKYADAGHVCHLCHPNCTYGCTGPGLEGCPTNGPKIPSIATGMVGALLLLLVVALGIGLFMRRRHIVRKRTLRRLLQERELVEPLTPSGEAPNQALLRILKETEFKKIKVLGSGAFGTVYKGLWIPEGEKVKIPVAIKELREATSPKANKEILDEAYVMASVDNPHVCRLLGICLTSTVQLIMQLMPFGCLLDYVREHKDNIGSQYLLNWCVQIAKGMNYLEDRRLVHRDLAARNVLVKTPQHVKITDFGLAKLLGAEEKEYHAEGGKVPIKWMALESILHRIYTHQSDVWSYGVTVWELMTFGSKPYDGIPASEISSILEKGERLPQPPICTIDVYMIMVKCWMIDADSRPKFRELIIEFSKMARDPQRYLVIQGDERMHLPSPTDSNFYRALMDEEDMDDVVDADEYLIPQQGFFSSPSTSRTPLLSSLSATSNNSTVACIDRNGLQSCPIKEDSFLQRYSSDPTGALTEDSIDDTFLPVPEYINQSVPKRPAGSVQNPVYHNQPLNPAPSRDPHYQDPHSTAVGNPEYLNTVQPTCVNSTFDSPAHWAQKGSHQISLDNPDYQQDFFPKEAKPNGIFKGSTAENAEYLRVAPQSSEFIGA
# Chain of Ephrin type-A receptor 2 (Homo sapiens) (P29317 whole entry): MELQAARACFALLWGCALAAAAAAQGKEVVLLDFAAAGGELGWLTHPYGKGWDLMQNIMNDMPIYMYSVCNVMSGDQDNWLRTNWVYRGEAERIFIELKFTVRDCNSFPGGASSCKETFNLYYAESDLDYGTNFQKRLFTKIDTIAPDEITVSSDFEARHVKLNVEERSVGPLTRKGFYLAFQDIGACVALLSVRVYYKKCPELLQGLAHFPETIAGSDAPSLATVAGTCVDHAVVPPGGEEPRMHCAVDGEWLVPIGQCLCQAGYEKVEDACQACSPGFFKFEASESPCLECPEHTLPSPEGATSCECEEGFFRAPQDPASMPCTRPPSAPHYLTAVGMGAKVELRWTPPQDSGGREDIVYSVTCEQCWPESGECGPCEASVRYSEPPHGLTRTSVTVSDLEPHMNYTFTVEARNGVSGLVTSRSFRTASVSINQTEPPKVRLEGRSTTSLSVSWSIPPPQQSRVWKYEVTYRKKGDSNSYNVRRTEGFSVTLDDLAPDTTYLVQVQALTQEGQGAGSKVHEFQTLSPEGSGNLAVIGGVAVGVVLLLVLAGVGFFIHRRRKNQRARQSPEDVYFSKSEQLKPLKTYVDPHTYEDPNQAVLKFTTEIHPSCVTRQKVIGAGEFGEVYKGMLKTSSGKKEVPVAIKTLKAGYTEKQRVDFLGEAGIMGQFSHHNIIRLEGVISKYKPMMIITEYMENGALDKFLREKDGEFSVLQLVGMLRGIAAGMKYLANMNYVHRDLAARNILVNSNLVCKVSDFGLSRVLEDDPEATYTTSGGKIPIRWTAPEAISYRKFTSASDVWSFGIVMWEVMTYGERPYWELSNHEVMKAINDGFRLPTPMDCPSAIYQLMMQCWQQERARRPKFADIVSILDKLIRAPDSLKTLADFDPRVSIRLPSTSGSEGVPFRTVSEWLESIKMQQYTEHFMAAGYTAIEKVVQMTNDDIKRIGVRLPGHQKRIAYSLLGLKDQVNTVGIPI
# Chain of Receptor tyrosine-protein kinase erbB-4 (Homo sapiens) (Q15303 whole entry): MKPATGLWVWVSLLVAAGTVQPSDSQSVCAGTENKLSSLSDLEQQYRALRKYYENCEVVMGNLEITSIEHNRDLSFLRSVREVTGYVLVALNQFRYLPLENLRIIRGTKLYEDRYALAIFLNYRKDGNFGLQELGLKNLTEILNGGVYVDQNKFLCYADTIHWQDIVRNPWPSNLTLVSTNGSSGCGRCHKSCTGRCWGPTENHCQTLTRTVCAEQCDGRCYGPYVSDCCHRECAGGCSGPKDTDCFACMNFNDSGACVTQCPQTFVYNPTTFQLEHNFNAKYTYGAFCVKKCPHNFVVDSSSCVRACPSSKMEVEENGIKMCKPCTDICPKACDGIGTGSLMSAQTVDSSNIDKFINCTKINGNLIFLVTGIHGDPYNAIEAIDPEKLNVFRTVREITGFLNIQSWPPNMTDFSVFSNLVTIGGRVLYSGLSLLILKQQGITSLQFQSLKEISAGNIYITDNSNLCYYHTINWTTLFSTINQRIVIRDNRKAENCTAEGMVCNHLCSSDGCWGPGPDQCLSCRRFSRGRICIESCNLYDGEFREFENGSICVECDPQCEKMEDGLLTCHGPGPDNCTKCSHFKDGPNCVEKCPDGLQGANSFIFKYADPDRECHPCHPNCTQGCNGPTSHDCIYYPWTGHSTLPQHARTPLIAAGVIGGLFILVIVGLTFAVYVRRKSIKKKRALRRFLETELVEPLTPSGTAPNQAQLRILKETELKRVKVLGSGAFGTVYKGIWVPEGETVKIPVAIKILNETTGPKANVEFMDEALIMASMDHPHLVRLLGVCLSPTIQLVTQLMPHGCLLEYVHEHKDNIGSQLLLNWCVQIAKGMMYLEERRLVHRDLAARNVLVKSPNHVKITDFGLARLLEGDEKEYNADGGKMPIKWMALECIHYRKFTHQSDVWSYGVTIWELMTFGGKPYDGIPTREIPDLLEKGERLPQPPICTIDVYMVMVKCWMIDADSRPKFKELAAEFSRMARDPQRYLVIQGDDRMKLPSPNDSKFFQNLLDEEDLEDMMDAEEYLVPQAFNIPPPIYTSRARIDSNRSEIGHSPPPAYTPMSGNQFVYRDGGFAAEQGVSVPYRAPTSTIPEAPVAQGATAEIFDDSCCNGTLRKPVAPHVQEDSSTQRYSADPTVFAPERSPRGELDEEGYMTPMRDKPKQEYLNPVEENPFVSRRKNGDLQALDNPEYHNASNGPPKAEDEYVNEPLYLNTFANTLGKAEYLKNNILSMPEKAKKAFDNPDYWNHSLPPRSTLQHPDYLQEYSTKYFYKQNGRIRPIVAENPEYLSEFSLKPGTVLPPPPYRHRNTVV
# Chain of Epidermal growth factor receptor (Homo sapiens), P00533 [L858R,T790M] (P00533 whole entry T790M/L858R, looked up): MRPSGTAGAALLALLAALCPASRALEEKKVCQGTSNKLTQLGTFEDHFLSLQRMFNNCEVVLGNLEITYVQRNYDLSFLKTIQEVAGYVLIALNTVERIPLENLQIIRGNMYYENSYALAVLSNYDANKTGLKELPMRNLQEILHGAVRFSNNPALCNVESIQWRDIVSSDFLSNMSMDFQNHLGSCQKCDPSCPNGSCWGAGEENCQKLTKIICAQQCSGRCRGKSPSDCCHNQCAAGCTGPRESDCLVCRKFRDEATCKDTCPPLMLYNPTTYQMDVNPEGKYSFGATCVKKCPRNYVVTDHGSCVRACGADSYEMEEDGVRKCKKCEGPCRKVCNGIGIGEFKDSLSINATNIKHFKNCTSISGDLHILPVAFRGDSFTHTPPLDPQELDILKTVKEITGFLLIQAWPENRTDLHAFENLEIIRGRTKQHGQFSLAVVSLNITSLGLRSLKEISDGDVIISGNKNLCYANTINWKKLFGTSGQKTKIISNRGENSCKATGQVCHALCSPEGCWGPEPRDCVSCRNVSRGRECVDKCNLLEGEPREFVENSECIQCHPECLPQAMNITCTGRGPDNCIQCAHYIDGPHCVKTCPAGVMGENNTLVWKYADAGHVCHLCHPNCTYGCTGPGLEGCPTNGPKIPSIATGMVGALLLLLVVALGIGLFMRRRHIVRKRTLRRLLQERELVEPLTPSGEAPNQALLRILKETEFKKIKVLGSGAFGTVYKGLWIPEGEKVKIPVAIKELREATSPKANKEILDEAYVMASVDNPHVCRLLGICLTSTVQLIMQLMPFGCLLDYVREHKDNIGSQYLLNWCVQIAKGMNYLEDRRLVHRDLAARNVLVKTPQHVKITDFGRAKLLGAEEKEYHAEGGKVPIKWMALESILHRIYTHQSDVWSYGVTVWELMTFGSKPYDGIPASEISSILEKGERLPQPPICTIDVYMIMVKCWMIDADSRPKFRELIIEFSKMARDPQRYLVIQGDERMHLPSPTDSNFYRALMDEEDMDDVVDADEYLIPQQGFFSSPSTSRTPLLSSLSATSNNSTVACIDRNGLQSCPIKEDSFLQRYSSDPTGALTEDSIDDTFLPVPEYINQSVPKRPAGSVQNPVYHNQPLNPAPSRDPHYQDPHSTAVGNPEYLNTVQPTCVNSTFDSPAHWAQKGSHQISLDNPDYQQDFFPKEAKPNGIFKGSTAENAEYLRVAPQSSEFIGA
Compound,inhibition [1],inhibition [2],inhibition [3],inhibition [4],inhibition [5],inhibition [6],inhibition [7],inhibition [8],inhibition [9],inhibition [10],inhibition [11],inhibition [12],inhibition [13],inhibition [14],inhibition [15],inhibition [16],inhibition [17],inhibition [18],inhibition [19],inhibition [20]
CCN1CCC(C(=O)Nc2n[nH]c3nnc(-c4cccc(F)c4F)cc23)CC1,0.18%,0.75%,-1.85%,-3.74%,-3.34%,-0.58%,-0.43%,-1.7%,-0.26%,0.41%,0.53%,0.69%,1.64%,0.49%,-0.12%,1.2%,0.02%,-0.85%,0.79%,-0.15%
Cc1ccc(-c2cc3c(NC(=O)C4CC4)ncnc3o2)cc1,0.67%,1.96%,5.94%,3.08%,7.49%,3.73%,5.51%,8.88%,20.5%,9.13%,36.6%,5.13%,1.62%,3.05%,12.9%,0.91%,-0.45%,9.66%,11.1%,8.51%
CCS(=O)(=O)c1ccc(OC)c(Nc2ncc(-c3cccc(F)c3)o2)c1,3.03%,5.67%,2.98%,2.15%,9.85%,8.12%,17%,11.3%,33.5%,18.5%,45.9%,3.05%,6.76%,5.59%,31.7%,38.7%,5.62%,9.46%,17.8%,2.32%
NS(=O)(=O)c1ccc(N/N=C2\C(=O)Nc3ccc(C(=O)NCc4ccncc4)cc32)cc1,5.2%,0.1%,2.72%,1.72%,1.75%,4.4%,3.58%,8.7%,15%,4.03%,11.1%,3.93%,2.6%,1.83%,4.17%,2.22%,6.09%,6.54%,7.07%,2.36%
O=C(Nc1n[nH]c2nnc(-c3cccnc3)cc12)C1CC1,-0.7%,-0.13%,-0.34%,-3.08%,-2.73%,-1.3%,-0.05%,0.83%,2.33%,0.05%,3.72%,0.63%,2.01%,2.37%,0.6%,-2.7%,-0.28%,-0.62%,1.8%,-1.4%
COc1ccc(Nc2ncc(-c3ccccc3)o2)cc1OC,-1.98%,-0.33%,-0.29%,0.89%,2.73%,-1.2%,1.63%,2.72%,1.61%,-1.69%,-1.55%,2.4%,-5.15%,2.84%,6.24%,0.01%,-2.56%,6.4%,8.57%,0.47%
CNC(=O)c1cncc(/C=C/c2ccccc2C)c1,4.37%,1.98%,6.74%,2.22%,3.92%,6.53%,6.47%,11.7%,26.1%,7.84%,19.7%,5.82%,4.91%,1.77%,9.19%,2.44%,6.67%,13.2%,14.8%,4.15%
